Assay results reported in PubChem BioAssay (NCATS).
Several values for one entry are separate records, joined by “and”; a condition that tells them apart may be missing. Equal entries are not always repeated.

Experiment: qHTS profiling for inhibitors of Plasmodium falciparum (3D7) proliferation (AID 743322);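 note: infected erythrocytes exposed to compound for 72 h before lysis; 100% = DMSO vehicle wells and 0% = 0.29 µM artemisinin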
Conditions: P. falciparum 3D7 proliferation; at 28.7 µM (top of the series)
Excerpt: Plasmodium falciparum is a virulent malarial parasite that kills 1-2 million people worldwide each year. Transmitted by mosquitoes, the sporozoite form of the parasite enters the blood stream to infect hepatocytes, where they become merozoites that infect red blood cells (erythrocytes). Within erythrocytes, merozoites begin a […] cycle of growth and division, after which the parasite is released to infect new red blood cells. Gametocytes, which form within erythrocytes as well, circulate in the bloodstream and are ingested by the mosquito, thereby completing the life cycle. To profile malarial isolates for differential chemical responses and to identify inhibitors of malarial growth, an assay that measures P. falciparum growth and replication within erythrocytes was employed. This assay uses a DNA binding fluorescent dye (SYBR Green) to detect parasite DNA following cell lysis. Because mature erythrocytes lack DNA, only Plasmodium-derived DNA is detected.
The SYBR Green viability assay was adapted from a method described previously (Plouffe et al., 2008). For screening 3 ul culture medium was dispensed into 1536 well black clear bottom plates (Aurora Biotechnologies) using a Multidrop Combi (Thermo Fisher Scientific Inc.), 23 nL compounds in DMSO were added by a pin tool (Kalypsys), and 5 ul of erythrocytes infected with P. falciparum (0.3% parasitemia, 2.5% hematocrit final concentration) were added. The plates were incubated at 37 C in a humidified incubator in 5% CO2 for 72 h, and 2 ul lysis buffer (20 mM Tris HCl, 10 mM EDTA, 0.16% saponin, 1.6% triton X, 10X SYBR Green I supplied as 10,000X […] by Invitrogen) was added to each well. The plates were mixed for 25 sec with gentle shaking and incubated overnight at room temperature in the dark. The following morning, fluorescence intensity at 485(14) nm excitation and 535(25) nm emission wavelengths was measured on an EnVision (Perkin Elmer) plate reader. Plate reads were normalized relative to the control inhibitor (0.29 uM artemisinin) and vehicle (DMSO) wells present on each plate and then corrected by an algorithm using vehicle-only control plates at the beginning and end of the compound plate stack.

Structure (SMILES) | remaining parasite growth % (stronger effect = lower value)
N#Cc1ccc(NC(=O)Nc2ccccc2Br)c2n[nH]nc12 | 66.9%
CC1=C(/C=C/C(C)=C/C=C/C(C)=C/C(=O)Nc2ccc(O)cc2)C(C)(C)CCC1 | 14.1%
COc1ncc(-c2ccc3nccc(-c4ccnnc4)c3c2)cc1NS(=O)(=O)c1ccc(F)cc1F | -1.12%
COc1cc2ncnc(-n3nc(-c4ccccn4)nc3N)c2cc1OC | 68.8%
CCOc1ccc(Nc2nc(-c3c(C)nc4ccccn34)cs2)cc1 | 2.43%
C[C@@H]1CCN(C(=O)CC#N)C[C@H]1N(C)c1ncnc2[nH]ccc12 | 89.8%
CC(C)(C)c1cc(C(=O)O)c(NC(=O)Nc2ccc3[nH]ncc3c2)s1 | 97%
COc1ccc(C2CC(c3ccccc3)=NN2c2ccc(S(N)(=O)=O)cc2)cc1 (stereo not given) | 23.3%
COc1cc(Nc2ncc(F)c(Nc3ccc4c(n3)NC(=O)C(C)(C)O4)n2)cc(OC)c1OC | 83%
COc1cccc2c1CCCC2CCCN1CCN(C2CCCCC2)CC1 (stereo not given) | -0.577%
NC(CO)(CO)CCc1ccc(Sc2cccc(OCc3ccccc3)c2)cc1Cl | -0.423%
CC(=O)Nc1ccc([C@H](C)C(=O)Nc2ncc(C(C)C)s2)cc1 | 95.5%
Cc1nc(N)sc1-c1ccnc(Nc2ccc(N3CCOCC3)cc2)n1 | 2.54%
O=C(Nc1ccccc1-c1cn2c(CN3CCNCC3)csc2n1)c1cnc2ccccc2n1 | -2.01% and -0.108%
CC(C)[C@H](CO)Nc1nc(Nc2ccc(C(=O)O)c(Cl)c2)c2ncn(C(C)C)c2n1 | 41.8%
COc1cc2nc(-c3ccc(N4CCN(C)CC4)cc3)nc(NCCN3CCOCC3)c2cc1OC | -1.55%
CN1CCN(CCOc2cc(OC3CCOCC3)c3c(Nc4c(Cl)ccc5c4OCO5)ncnc3c2)CC1 | 0.208%
OC[C@H]1O[C@@H](n2cnc3c2NC=NC[C@@H]3O)C[C@H]1O | 97.1%
COc1cc(N2CCC(N3CCN(C)CC3)CC2)ccc1Nc1ncc(Cl)c(Nc2ccccc2S(=O)(=O)C(C)C)n1 | -0.393%
O=C(N[C@@H](c1ccccc1)[C@@H]1CCCCN1)c1cccc(C(F)(F)F)c1Cl | 52.4%

Structure (SMILES) | remaining parasite growth % (stronger effect = lower value)
CO[C@H]1C[C@@H]2CC[C@@H](C)[C@@](O)(O2)C(=O)C(=O)N2CCCC[C@@H]2C(=O)O[C@H]([C@H](C)C[C@@H]2CC[C@H](OCCO)[C@H](OC)C2)CC(=O)[C@H](C)C=C(C)[C@@H](O)[C@@H](OC)C(=O)[C@H](C)C[C@H](C)C=CC=CC=C1C | -1.41%
CN(C)Cc1ccc(-c2nc3cccc4c3n2CCNC4=O)cc1 | 86.1%
Clc1ccc(-c2nc3sccn3c2C=NOCc2ccc(Cl)c(Cl)c2)cc1 | 110%
O=C(O)CCC1CCC(c2cc(F)ccc2F)(S(=O)(=O)c2ccc(Cl)cc2)CC1 (stereo not given) | 23.3%
CC(C)(C)C(=O)Oc1ccc2c(c1)nc(NC(=O)c1cccc([N+](=O)[O-])c1)n2CCCO | 92%
CC[C@H]1OC(=O)[C@H](C)[C@@H](O[C@H]2C[C@@](C)(OC)[C@@H](O)[C@H](C)O2)[C@H](C)[C@@H](O[C@@H]2O[C@H](C)C[C@H](N(C)C)[C@@H]2O)[C@](C)(O)C[C@@H](C)CN(C)[C@H](C)[C@@H](O)[C@]1(C)O | 11.3%
CC(C)(C(=O)NCC(F)(F)C(F)(F)F)C(=O)N[C@@H]1C(=O)Nc2ccccc2-c2ccccc21 | 5.09%
CN(C)C1CCN(C(=O)c2ccc(NC(=O)Nc3nc(N4CCOCC4)nc(N4CCOCC4)n3)cc2)CC1 | 0.246%
Cc1ccc(F)c(NC(=O)Nc2ccc(-c3cccc4[nH]nc(N)c34)cc2)c1 | 81.3%
CC(=O)N(C)C1(c2ccccc2)CCN(CCC[C@]2(c3ccc(Cl)c(Cl)c3)CCCN(C(=O)c3ccccc3)C2)CC1 | -0.589%
O=C(Nc1cc(Cl)cc2c1[nH]c1cnccc12)c1cccnc1 | -0.264%
O=C1C(Cl)=C(NCCN2CCOCC2)C(=O)c2ncccc21 | 34.6%
CC(C)C(=O)Nc1ncc(-c2cc(C(F)F)nn2-c2c(Cl)cccc2Cl)s1 | 0.0648%
O=c1cc(N2CCOCC2)oc2c(-c3cccc4c3sc3ccccc34)cccc12 | 3.79%
O=C(O)c1ccc(-c2cc3cccnc3c(-c3ccc4nonc4c3)n2)cc1 | 98.1%
c1ccc2c(-c3cnn4cc(-c5ccc(N6CCNCC6)cc5)cnc34)ccnc2c1 | -1.65%
CCc1ccc(OCc2ccccc2C(=O)Nc2ccc3nc(C)cc(N)c3c2)cc1 | -0.867%
O=c1cc(CN2CCOCC2)occ1OCCCCCSc1ccnc2cc(C(F)(F)F)ccc12 | 28.8%
CO[C@@H](C(=O)N1Cc2[nH]nc(NC(=O)c3ccc(N4CCN(C)CC4)cc3)c2C1)c1ccccc1 | 5.46%
CC(C)(C)COc1ccc(-n2cc(C(=O)O)cn2)cc1C#N | 28.3%
